# High-throughput results: PubChem, NMMLSC
# Only some compounds are listed: those with a hit (about 2.5% of all), similar ones and a draw of the others.
# MEKK2 WT-MEK5: raises or lowers MEK5 binding to wildtype human MEKK2 PB1 domain; Q9Y2U5; bead flow cytometry, Alexa488-MEK5 binding to MEKK2 WT; actives lie on both sides; binding response (% of control), % at 10 µM; 290,000 compounds, 1.1% hits; AID 1531; in the data active = binding response below about 67% or above about 130%
# MEKK2 mut-MEK5: signal of MEK5 binding to mutant human MEKK2 PB1 domain; 290,000 compounds, 0.35% hits; bead flow cytometry, Alexa488-MEK5 binding to MEKK2 mutant; AID 1530; percent response, % at 10 µM; in the data active = percent response above about 24%, passing the limit was not always enough
# MEKK3 PB1 HTS: raises or lowers MEK5 binding to the human MEKK3 PB1 domain | Q99759 | bead-based flow cytometry, Alexa488-MEK5 binding to MEKK3; actives lie on both sides; 0 = blocked by unlabeled MEK5, 100 = vehicle | binding response (% of control), % at 10 µM | 290,000 compounds, 1.4% hits;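 active = binding response more than 3 SD above or below the average of its plate-row segment, actives on both sides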;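 also: Alexa488 bead fluorescence after subtracting the streptavidin-only scavenger bead signal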
# Target sequence (Q99759 whole entry, looked up, the tested form may be a part): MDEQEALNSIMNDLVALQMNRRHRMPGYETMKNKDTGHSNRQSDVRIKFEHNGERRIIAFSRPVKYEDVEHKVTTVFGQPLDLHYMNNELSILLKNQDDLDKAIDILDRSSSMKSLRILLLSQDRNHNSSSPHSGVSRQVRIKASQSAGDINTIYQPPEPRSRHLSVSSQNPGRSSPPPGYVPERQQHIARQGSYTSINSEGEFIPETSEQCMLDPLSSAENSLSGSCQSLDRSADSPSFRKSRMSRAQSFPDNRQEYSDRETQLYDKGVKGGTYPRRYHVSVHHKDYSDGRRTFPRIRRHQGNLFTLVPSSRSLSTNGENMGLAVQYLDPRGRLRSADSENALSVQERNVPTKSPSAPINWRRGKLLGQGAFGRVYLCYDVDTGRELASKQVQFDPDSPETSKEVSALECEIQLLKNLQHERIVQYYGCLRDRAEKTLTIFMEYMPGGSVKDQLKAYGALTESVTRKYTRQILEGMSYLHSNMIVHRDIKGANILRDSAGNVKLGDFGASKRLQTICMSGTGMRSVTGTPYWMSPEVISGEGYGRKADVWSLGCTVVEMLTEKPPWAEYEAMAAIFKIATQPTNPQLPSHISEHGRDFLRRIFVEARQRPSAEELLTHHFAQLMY
# GRK2 aptamer HTS: human GRK2 inhibition via aptamer displacement; P25098; bead flow cytometry, FAM-aptamer displacement from GRK2; inhibition of aptamer binding, % at 10 µM; 330,000 compounds, 0.59% hits;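 active = inhibition of aptamer binding above 40%, roughly 3 SD of noise, on plates passing a quality check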;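 also: median bead fluorescence of bound FAM aptamer so fluorescent compounds give negative values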
# MEKK2wt confirm: raises or lowers MEK5 binding to wildtype human MEKK2, retest; shares compounds with MEKK3 PB1 HTS; 5,900 compounds, 2.4% hits; bead flow cytometry, Alexa488-MEK5 binding to MEKK2 WT; actives lie on both sides; binding response (% of control), % at 10 µM; in the data active = binding response below about 16% or above about 210%; inactive = in between
# MEKK2mut confirm: signal of MEK5 binding to mutant human MEKK2, retest | bead flow cytometry, Alexa488-MEK5 binding to MEKK2 mutant | 5,900 compounds, 2% hits | shares compounds with MEKK3 PB1 HTS | AID 1893 | percent response, % at 10 µM; in the data active = percent response mostly above about 71%, no sharp cut-off; inactive = mostly below about 38%;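 also: higher means compound restores mutant binding toward wildtype level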
# MEKK3 confirm: MEKK3-MEK5 PB1 inhibition, single concentration confirmation | shares compounds with MEKK3 PB1 HTS | bead flow cytometry, Alexa488-MEK5 binding to MEKK3; hits give low values | binding response (% of control), % at 10 µM | 5,900 compounds, 1.8% hits;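 active = binding response below 72% of control, or above a set upper limit, though filed actives all read lower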;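 also: lower values mean stronger disruption of MEK5 binding to MEKK3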
# Numbers stand for hits; n = inactive; x = no result shown; [ ] = remark or other dose.
SMILES,MEKK2 WT-MEK5,MEKK2 mut-MEK5,MEKK3 PB1 HTS,GRK2 aptamer HTS,MEKK2wt confirm,MEKK2mut confirm,MEKK3 confirm
O=C(COC(=O)CCN1C(=O)/C(=C\C=C\c2ccccc2)SC1=S)Nc1cc(F)ccc1F,58.0[inhibitor],n,n,n,n,n,n
O=C1NNC(c2ccccc2)=N/C1=C\c1ccccc1Cl,n,n,n,x,x,x,x
CC1CCN(S(=O)(=O)c2ccc3c(c2)c(=O)c(C(=O)NCc2ccccc2Cl)cn3C)CC1,n,n,n,n,x,x,x
Cc1nn(-c2ccccc2)c(N)c1C(c1ccc(C(C)C)cc1)c1c(C)nn(-c2ccccc2)c1N,n,n,146.0,n,n,n,n
CCCCn1c(N)c(N(CCOC)C(=O)c2cc(-c3ccc(F)cc3)nc3ccccc23)c(=O)[nH]c1=O,x,x,x,n,x,x,x
O=c1[nH]c(SCc2ccc(Cl)cc2)nc2ccccc12,n,n,n,n,x,x,x
CC(SCC(=O)NC(C)C1CC2CCC1C2)C(=O)O (stereo not given),n,n,n,n,x,x,x
COc1nc(NC(=O)c2ccc(F)cc2)nc(OC)c1-c1ccccc1,n,n,n,n,x,x,x
O=C(c1cc(-c2ccco2)nc2ccccc12)N1CCN(Cc2ccccc2)CC1,x,x,x,n,x,x,x
CCCOC(=O)CC1C(=O)NCCN1C(=O)OC(C)(C)C (stereo not given),n,n,39[inhibitor],n,n,n,n
Cc1ccc(C(=O)N2CCN(c3ccccn3)CC2)cc1,n,n,n,n,x,x,x
O=C(CSC(=S)N1CCCC1)N1CCN(S(=O)(=O)c2ccccc2F)CC1,x,x,x,n,x,x,x
C#CCOCCOCCOCCNc1nc(N2CCN(C(=O)[C@H](Cc3ccc(O)cc3)n3cc([C@@H](N)C(C)CC)nn3)CC2)nc(N2CCN(C(=O)[C@H](Cc3cc4ccccc4[nH]3)n3cc([C@@H](N)Cc4ccc(O)cc4)nn3)CC2)n1 (stereo not given in full),169,n,n,n,241,125,n
CCc1ccccc1NC(=O)CCS(=O)(=O)c1ccc(C)cc1,n,n,n,n,x,x,x
CCOC(=O)CCSc1nc(C)c2cc(OC)ccc2n1,n,n,72.0[inhibitor],n,n,n,n
CC1CCC2C(=O)N(c3ccc(NC4CCN(Cc5ccccc5)CC4)c([N+](=O)[O-])c3)C(=O)C2C1 (stereo not given),n,n,70[inhibitor],n,n,n,n
CN1CCN(c2ccc(NC(=O)c3ccc(-c4ccc(Cl)cc4)o3)cc2)CC1,171.0,43.0,n,n,n,72.0,n
O=S(=O)(NCc1ccccn1)c1ccccn1,n,n,n,n,x,x,x
O=C(COC(=O)CCC(=O)c1ccc(F)cc1)Nc1ccc(Cl)cn1,x,x,x,n,x,x,x
O=C(CCCCn1c(=O)c2ccccc2n(Cc2ccccc2)c1=O)NC1CCN(Cc2ccccc2)CC1,32[inhibitor],n,22[inhibitor],n,n,n,n
CC(=O)N=c1c(C#N)cc2c(=O)n3cccc(C)c3nc2n1CCCOC(C)C,46[inhibitor],n,n,n,n,n,n
O=C(Cc1ccccc1)Nc1ncnc2c1C(c1ccccc1)c1c(ccc3ccccc13)O2 (stereo not given),x,x,x,n,x,x,x
COCCN(CC(=O)NCc1ccc(F)cc1)C(=O)CCC(=O)Nc1ccccn1,n,n,81[inhibitor],n,n,n,n
CCOC(=O)Cc1csc(NC(=O)c2c(O)c3ccccc3n(CC(C)C)c2=O)n1,n,n,73[inhibitor],n,n,n,n
Cc1ccc2c(c1)N(CC(=O)NCCCN1CCOCC1)C(=O)C(C(C)C)O2 (stereo not given),x,x,x,n,x,x,x
SMILES,MEKK2 WT-MEK5,MEKK2 mut-MEK5,MEKK3 PB1 HTS,GRK2 aptamer HTS,MEKK2wt confirm,MEKK2mut confirm,MEKK3 confirm
O=C(Nn1c(O)c(C=C2N=c3ccccc3=N2)sc1=S)c1ccccc1,17[inhibitor],n,n,n,n,n,n
N#Cc1ccsc1NC(=O)CN1CCN(c2ccccc2O)CC1,n,n,64[inhibitor],n,n,n,n
Cc1c2cnn(CC(=O)NCCN3CCOCC3)c(=O)c2c(C)n1Cc1ccccc1,n,n,n,n,x,x,x
CN=C(Nc1cccnc1)c1ccccc1,n,n,n,n,x,x,x
CCCC1=NN(C(=O)CCc2ccccc2O)C(O)(C(F)(F)F)C1 (stereo not given),n,n,138.0,n,n,n,n
O=C(NN1C(=O)c2cc(Br)ccc2NC1c1ccccc1Cl)c1ccncc1 (stereo not given),n,n,n,n,x,x,x
CCCCCc1cc(=O)oc2c(C(CCN3CCCCC3)c3ccc(OC)cc3)c(OC)cc(OC)c12 (stereo not given),164.0,67.0,n,n,208.0,n,n
COc1ccc(N2CCN(C(=O)c3cccc(S(=O)(=O)N4CCc5ccccc54)c3)CC2)cc1,x,x,x,n,x,x,x
COCCNC(=S)N(CCO)Cc1cc2cc3c(cc2[nH]c1=O)OCCO3,n,n,n,n,x,x,x
O=C1NC2(CCCCCC2)C(=O)N1Cc1cccc([N+](=O)[O-])c1,n,n,n,n,x,x,x
CCOC(=O)NC(NCc1ccccc1)(C(F)(F)F)C(F)(F)F,n,n,137,n,n,n,n
O=C(CCCOc1ccccc1)N1CCN(C(=O)c2ccco2)CC1,n,n,n,n,x,x,x
CCn1c(CNC(=O)c2cccs2)nnc1SCC(=O)Nc1ccc(Cl)cc1,n,n,128,n,n,n,n
C=C(C)C(=O)Nc1cccc(C2=NOC3(C2)C[C@@H](C(N)=O)N(C(=O)[C@H]2CCC(=O)N2)C3)c1 (stereo not given in full),n,n,n,n,x,x,x
Cc1c(C(=O)NCCc2ccccc2)oc2ccc(S(=O)(=O)N3CCOCC3)cc12,n,n,125,n,n,n,n
COc1ccc(NC(=O)c2cccs2)cc1C(=O)N1CCN(c2ccccc2)CC1,n,n,n,n,x,x,x
O=C(Nc1cccc(-c2cccc(Cl)c2)c1)C1CCN(CC2CCOC2)CC1 (stereo not given),151,41,n,n,n,n,n
COc1ccc(C(OC(=O)c2ccco2)C(=O)NC(C)(C)C)cc1 (stereo not given),n,n,139,n,n,n,n
Cc1ccc2nc(Cl)c3cc(C(=O)NCCCN4CCCC4)sc3c2c1,162,n,n,n,n,n,n
CC(C)C1Nc2c(O)cc(Cl)c([N+](=O)[O-])c2C2C=CCC21 (stereo not given),n,n,n,x,x,x,x
CCCc1ccc2oc(C(=O)N(C)CCn3ccnc3C)c(C)c2c1,n,24.0,n,n,n,n,n
O=C(O)c1ccc(CSc2nnc(-c3ccc(Cl)cc3)o2)cc1,n,n,n,n,x,x,x
